# Screens deposited in PubChem by several laboratories.
# Rows were chosen to be rich in hits. Some 4.7% of all compounds tested hit in one or more screens of this group.
# tim10-1 inh = tim10-1 yeast growth inhibition | S. cerevisiae tim10-1 ts strain growth, BacTiter-Glo, 24 h | inhibition, % at 20 µM | 330,000 compounds, 2.2% hits | AID 463190;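 active = inhibition of at least 40%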;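 note: mutant grown at 25 °C; 0% = DMSO wells with yeast and 100% = wells holding no yeast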
# SKKanGAS inh = SKKanGAS growth inhibition. inhibition, % at 7.5 µM. S. pyogenes SKKanGAS, kanamycin growth, BacTiter-Glo, 6 h. 300,000 compounds, 1.3% hits;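 active = mean replicate score, as percent of positive control median, at least 50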;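 note: strain carries kanamycin resistance gene driven by streptokinase promoter and grows in 40 µg/ml kanamycin; loss of luminescence reflects streptokinase promoter inhibition or plain growth inhibition; 0% = median of DMSO wells and 100% = positive control at its reference dose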
# EBI2 antag = EBI2 (human) antagonism | P32249 | EBI2 beta-arrestin recruitment, luminescence, 7a,25-OHC stimulated | inhibition, % at 5 µM | 360,000 compounds, 0.81% hits; in the data active = inhibition above about 38%;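 note: enzyme fragment complementation signal reports receptor beta-arrestin coupling in cells; 0% = agonist plus DMSO wells and 100% = wells without agonist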
# Target sequence (P32249 whole entry, looked up, the tested form may be a part): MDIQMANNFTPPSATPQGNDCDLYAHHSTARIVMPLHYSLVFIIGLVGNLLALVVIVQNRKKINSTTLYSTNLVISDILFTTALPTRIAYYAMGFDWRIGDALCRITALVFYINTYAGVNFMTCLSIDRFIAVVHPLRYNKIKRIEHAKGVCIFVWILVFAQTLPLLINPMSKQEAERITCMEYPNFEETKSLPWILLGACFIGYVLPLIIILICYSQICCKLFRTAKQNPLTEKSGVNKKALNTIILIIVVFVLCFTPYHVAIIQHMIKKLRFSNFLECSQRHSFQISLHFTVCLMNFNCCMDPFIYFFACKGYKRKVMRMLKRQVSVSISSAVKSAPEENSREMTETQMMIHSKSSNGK
# TIM10 inh = inhibits growth of TIM10 yeast strain; S. cerevisiae TIM10 strain growth, BacTiter-Glo luminescence, 24 h; inhibition, % at 10 µM; 330,000 compounds, 1.4% hits; AID 463195;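 active = inhibition of 40% or more at the single tested concentration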;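 note: wild-type TIM10 isogenic control strain grown at permissive 25 °C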
# PfHsp90 set2 = reduces growth (ATP signal) of yeast expressing P. falciparum Hsp90 | S. cerevisiae expressing PfHsp90, BacTiter-Glo ATP, 48 h; yeast lacking PDR1 and PDR3 efflux regulators | inhibition, % at 9.4 µM | 310,000 compounds, 0.32% hits;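 active = every replicate shows inhibition above about 80%, whatever the replicate mean, limit read from the data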;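 note: 0% = DMSO neutral controls and 100% = 20 µM radicicol positive controls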
# tim23-1 inh = inhibits growth of tim23-1 mutant yeast | S. cerevisiae tim23-1 growth, BacTiter-Glo luminescence, 24 h | inhibition, % at 20 µM | 330,000 compounds, 1.3% hits | AID 463212;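 active = growth inhibition of the mutant yeast at or above 50%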;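 note: temperature-sensitive mutant grown at 25 °C; plate controls were DMSO-treated mutant yeast for no effect and medium wells lacking yeast for full effect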
# tim10-1 conf = tim10-1 yeast growth inhibition, confirmed | S. cerevisiae tim10-1 ts strain growth, BacTiter-Glo, 24 h | 7,400 compounds, 56% hits | shares compounds with tim10-1 inh | inhibition, % at 20 µM;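 active = inhibition of yeast growth at or above a set limit in either of two repeat tests at 20 µM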;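 note: tim10-1 mutant grown at permissive 25 °C to find synthetic lethal compounds; 0% = DMSO yeast wells and 100% = medium wells without yeast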
# * hit, by the source's call; ? = inconclusive; nt = no result given.
SMILES,tim10-1 inh,SKKanGAS inh,EBI2 antag,TIM10 inh,PfHsp90 set2,tim23-1 inh,tim10-1 conf
Cc1ccc([C@H]2C(C(=O)O)=CC[C@@H](c3ccc4c(c3)OCO4)N2S(=O)(=O)c2ccc(C)cc2)cc1,2.8,nt,-3.4,4.2,-36.1,10.4,nt
COc1ccccc1C(=O)Oc1cc(N)n(S(=O)(=O)c2ccccc2)n1,40.0,5.8,-1.0,29.2,-19.8,25.7,23.9
O=C(NCc1ccccc1)c1nc(-c2cccs2)no1,40.2*,nt,11.4,5.2,0.2,12.1,37.5*
CCOC(=O)c1cc(C(C)(C)C)oc1CNC(=O)c1c(C)oc2c1CCCC2,43.6*,9.2,20.0,28.3,-5.0,25.7,33.1*
CC(=O)c1ccc(Sc2nnnn2-c2ccccc2)c([N+](=O)[O-])c1,45.6*,-4.0,-33.0,16.5,-9.5,46.2,30.7
Cc1ccc(CNc2oc(-c3ccco3)nc2C#N)cc1,12.2,3.0,6.9,11.2,-25.7,33.0,nt
O=C(C1CCN(S(=O)(=O)c2cccc3nsnc23)CC1)N1CC=C(c2ccccc2)CC1,42.6*,3.6,11.9,12.2,10.0,10.1,21.2
CC(=O)Nc1cccc(-c2cn3ccc(C)cc3n2)c1,-0.6,2.7,-5.1,3.2,-37.2,3.9,nt
Cc1cccn2c(=O)c3cc(C(=O)NC4CCCC4)c(=N)n(Cc4ccc(F)cc4)c3nc12,43.2*,5.4,22.2,12.9,-7.7,19.2,-17.8
COCCNC(=S)N1CCc2cc(OC)c(OC)cc2C1c1cccs1 (centres undefined),17.7,3.7,7.7,-2.0,-9.3,16.0,nt
CCCCCCCCN1C(=O)[C@H](CC(=O)N2CCN(C(=O)c3ccco3)CC2)C[C@@]2(C(=O)OC)CC(C)(C)CC=C12,nt,nt,9.9,nt,nt,nt,nt
CCOc1cc(-c2cc(-c3ccccc3)nc(N)c2C#N)ccc1O,23.4,-5.6,16.1,31.7,2.1,30.3,nt
C=CCN(CC=C)c1nc2ccccc2nc1C(C#N)C(=O)OC(C)C (centres undefined),45.1*,5.5,-3.0,32.0,-20.5,48.8,38.3*
Cc1ccc(-c2cc(C(=O)Nc3cccnc3)c3ccccc3n2)s1,41.9*,5.0,-9.7,27.5,11.8,35.5,13.3
Cc1ccc(C(c2nc3ccccc3[nH]2)n2c(-c3ccccc3)nc3ccccc32)cc1 (centres undefined),nt,nt,-6.0,nt,nt,nt,nt
CCn1nc(NS(=O)(=O)c2ccc(C)cc2)c2cc3ccccc3nc21,43.8*,5.4,-6.1,-8.8,3.4,34.0,-9.4
CCOC(=O)c1cncc(C#CCO)c1,9.0,15.8,10.2,13.8,-14.0,9.6,nt
Cc1ccc(C2CC2C(=O)NNC(=S)Nc2cccc(C)c2)cc1 (centres undefined),48.9*,-3.6,3.9,32.4,nt,23.2,16.2
O=[N+]([O-])c1ccc(N/N=C/c2sc(N3CCOCC3)nc2-c2ccccc2)c(S(=O)(=O)Nc2ccccc2Cl)c1,nt,nt,15.4,nt,6.2,nt,nt
O=C(Nc1nc(-c2ccccn2)cs1)c1cccc(S(=O)(=O)N2CCOCC2)c1,28.9,nt,3.9,10.5,-10.4,23.1,nt
CC(C)C[C@H](N)c1nnc(SCC(=O)Nc2ccc(Br)cc2)o1,43.4*,-4.2,4.2,16.1,1.5,2.3,-8.7
COc1ccc(C2NC(=S)NC3=C2CCc2cc(OC)ccc23)cc1 (centres undefined),54.3*,-4.5,-6.3,34.2,-3.4,47.5,40.3*
COc1ccc(-c2nc(SCc3ccccc3)n(S(C)(=O)=O)n2)cc1,17.0,0.3,10.0,32.8,-9.1,11.1,nt
Cc1ccccc1C(=O)Oc1cc(N)n(S(=O)(=O)c2ccccc2)n1,48.1*,2.4,9.0,30.7,-6.6,21.9,26.7
COc1cccc2[nH]c3ccccc3c(=O)c12,8.4,-3.7,-8.5,0.5,12.0,22.3,nt
SMILES,tim10-1 inh,SKKanGAS inh,EBI2 antag,TIM10 inh,PfHsp90 set2,tim23-1 inh,tim10-1 conf
Nc1nonc1-n1nnc(C(=O)c2ccccc2)c1-c1ccccc1,40.9*,-8.5,-0.6,3.2,5.1,35.2,11.0
COc1ccc(-n2c(C)cc(C(=O)COC(=O)Cn3cnc4ccccc43)c2C)cc1,52.9*,6.2,2.5,27.6,-13.3,35.0,27.5
CCN(CC)C(=O)[C@H]1C[C@H](CC(=O)NCCCOC)C(=O)N2CCc3c([nH]c4cc(CCC(=O)N(C)C)ccc34)[C@]12C,19.0,nt,-3.3,5.9,12.1,30.8,nt
COc1cccc(CNc2nc3cc(-c4ccc(C(=O)N5CCN(C)CC5)cc4)sc3c(=O)n2C)c1,nt,nt,4.4,nt,nt,nt,nt
[O-][n+]1c2ccccc2[n+]([O-])c2cc(O)ccc21,24.5,?,-0.2,15.3,-25.6,23.2,nt
CNc1cnn(-c2ccccc2)c(=O)c1Cl,-5.5,-1.7,-13.0,-0.2,-17.9,30.4,nt
O=C(CCN1C(=O)c2ccccc2C1=O)C1=NN[C@@H]2C(=O)N(c3cccc(Cl)c3)C(=O)[C@H]12,0.7,2.0,-6.5,-12.3,14.1,2.3,nt
CCn1c(-c2cccnc2Cl)nc2cc(Cl)c(Cl)cc21,23.3,0.6,0.3,-4.6,5.1,27.9,nt
CCC(C)(C)c1ccc(Oc2cccc(C(=O)O)c2)cc1,96.9*,11.9,17.2,-1.8,1.3,22.1,21.4
CC(C)C(c1nnnn1C1CCCCC1)N1CCCc2ccccc21 (centres undefined),43.5*,12.0,43.9,25.6,-19.1,18.2,29.5
COc1ccc(OCC(O)CNC(C)c2ccccc2)cc1 (centres undefined),42.2*,-0.2,22.1,-18.2,21.4,18.2,2.0
Cc1ccccc1NC(=S)Nc1ccccn1,46.8*,-4.3,7.8,12.8,-8.2,34.7,-5.0
COC(=O)c1ccc(C)c(NC(=O)c2ccc(Cn3cc([N+](=O)[O-])cn3)o2)c1,16.8,1.3,-8.4,11.8,-8.0,8.3,nt
O=C(c1ccco1)N1CCN=C1SCc1ccccc1F,44.2*,7.2,1.0,15.7,2.1,26.7,15.6
CCCn1c(C)nc2c(c1=O)c1nc3ccccc3nc1n2CCC1=CCCCC1,48.8*,11.1,4.2,7.5,nt,38.9,-2.4
Cc1nc([N+](=O)[O-])cn1CC(=O)c1ccc(Br)cc1,-73.7,-3.5,-9.6,-143.5,2.4,11.5,nt
O=C1S/C(=C/c2ccc(N3CCOCC3)o2)C(=O)N1Cc1ccc(F)cc1,42.3*,-1.0,18.9,24.2,26.0,24.7,50.4*
CC1CCN(C2=C(NS(=O)(=O)c3ccc(Cl)cc3)C(=O)c3ccccc3C2=O)CC1,40.1*,26.2,-14.4,28.5,-10.4,38.5,28.9
COCCCn1c(=O)c2ccccc2n2c(=S)[nH]nc12,-1.3,7.7,-8.1,-18.5,-10.8,1.0,nt
CCCC1=C/C(=C/c2ccc(-c3ccccc3OC)o2)C(=O)O1,27.8,-4.7,13.2,16.8,-1.4,23.1,nt
